Bioassay records as filed in PubChem BioAssay.
Most compounds without a hit are left out; they make up all but 1.8% or so of the library.
Bfl-1 A1 inh: inhibitors of the anti-apoptotic protein A1, read as caspase activation | hit rate 0.066% among 330,000 | caspase activation, % (test concentration not listed) | AID 2462 | MEF A1-2A-BIM cells, Caspase-Glo 3/7 luminescence, 3 h; percent of clofoctol response, vehicle zero;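 active means over half of replicate activation scores above 10%, or exactly half above 10 with the replicate mean above 10; inconclusive means replicate mean below 10 yet half the replicates above 10; inactive means over half of replicates below 10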
aDG glyco act: alpha-DG glycosylation activation. hit rate 0.22% among 360,000. Pro5-aDG cells, alpha-DG glycosylation AlphaScreen (IIH6); 0% Pro5, 100% B10-LARGE cell signal. activation, % at 10 µM;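 active means activation of at least 8% versus controls, or a plate z-score of at least 8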;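 further: Pro5 are CHO cells carrying HIG-tagged alpha-DG that lacks glycosylation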
ARNT-TACC3 inh: ARNT/TACC3 interaction disruption; AlphaScreen His-ARNT PAS-B/GST-TACC3 binding, luminescence; TACC3 fragment carries E629A point mutation; inhibition, % at 9.99 µM; Q9Y6A5; hit rate 0.66% among 390,000;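 active means mean inhibition of replicates at least 50% and at least half of replicates each reaching 50%; inconclusive means half or more replicates reach 50% but mean below 50%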;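 further: 0% = complete ARNT plus TACC3 wells and 100% = ARNT alone without TACC3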
SUMO Mot1 rescue: inhibitors of SUMOylation pathway: yeast Mot1-301 growth rescue. S. cerevisiae Mot1-301 growth rescue, ATP luminescence, 38.5C; percent above DMSO median, 100 means doubled. growth rescue, % at 18.8 µM. hit rate 1% among 320,000;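 active means every valid replicate shows activation above 250% relative to neutral control wells; inactive means the rest, any valid replicate at or below 250%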;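 further: OY570 slx delta 5 strain wells were the positive control but not used for scaling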
AI-2 QS modul: Vibrio harveyi AI-2 quorum sensing modulation | Vibrio harveyi JMH597 AI-2 luminescence/OD600 ratio, 9 h; stronger effect = lower value; strain lacks LuxN and CqsS sensors; 0 = neutral-control median | activity change, % at 7.5 µM | hit rate 0.4% among 300,000 | AID 2094; in the data active means activity change below about -75%, passing the limit was not always enough; inconclusive means no clear call, values can overlap the other calls;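 further: luminescence divided by OD600 gain over 9 h not by final OD600 alone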
Yeast Mot1 SUMO: SUMO pathway inhibitors in yeast Mot1-301 growth; AID 493004; 2,300 tested, under 10 active; shares compounds with SUMO Mot1 rescue; S. cerevisiae Mot1-301 galactose growth, ATP luminescence, 24 h; -100 = growth of slx-deleted rescue strain; growth activity, percent, % at 42 µM;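 active means Signal drops as the depositor expects, and the fitted half-maximal dose is no more than ten times the top valid tested dose; inconclusive means Poor fit, or a flat curve whose signal drops by 30% to 70%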;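 further: more negative values mean stronger growth rescue toward the control strain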
* marks the source's active call; other numbers are inactive results; ? = inconclusive; / = no result given; + = active, no number; [ ] = another dose, or the depositor's remark.

SMILES | Bfl-1 A1 inh | aDG glyco act | ARNT-TACC3 inh | SUMO Mot1 rescue | AI-2 QS modul | Yeast Mot1 SUMO
COc1ccc(NC(=O)c2cc(-c3cccs3)on2)cc1OC | -1 | 0 | -13 | 11 | 19 | /
Oc1ccc(Cc2ccccc2)c2cccnc12 | / | 0 | / | / | / | /
Cc1ccc(C(=O)NC(NC(=O)c2ccc(C)cc2)C(Cl)Cl)cc1 | -1 | 1 | -9 | 378* | 9 | 0
O=C1CCCCN1CCC(=O)N1CCCC(Nc2ccccc2)C1 (stereo not given) | 0 | 0 | 1 | 2 | 1 | /
COc1ccc(CN(C)C(c2ccccc2)c2nnnn2-c2ccccc2C)c(OC)c1C (stereo not given) | -1 | 0 | 0 | 44 | 5 | /
COc1ccc(C2=NC(CO)(CO)CO2)cc1 | ? | 0 | 6 | -12 | 19 | /
O=c1cc(CN2CCCCCC2)nc2sccn12 | -1 | 0 | 4 | 147 | 0 | /
O=C(N[C@@H]1CC[C@@H](CCn2cc(C3CC3)nn2)O[C@@H]1CO)c1cccnc1 | / | / | -16 | / | / | /
COc1ccc(N)cc1-n1c(C)ccc1C | 2 | 0 | -2 | 260 | 25 | /
CCOC(=O)c1sc(NC(=O)CSc2n[nH]c(-c3ccccc3)n2)c(C#N)c1C | -3 | 0 | -5 | 472* | 15 | 0
O=C(Nc1ccccc1N1CCN(C(=O)c2ccccc2)CC1)c1cc(Br)ccc1Cl | 0 | 0 | 23 | 9 | 12 | /
CCc1ccc(S(=O)(=O)/N=C2\C=C(NS(=O)(=O)c3ccccc3)C(=O)c3ccccc32)cc1 | / | 1 | 19 | / | 18 | /
Cc1nc(NCc2ccc(S(N)(=O)=O)cc2)c2c(C)c(C)sc2n1 | 0 | 0 | -1 | 78 | 3 | /
CC(Sc1nc(N)c2c3c(sc2n1)CSC(C)(C)C3)C(=O)Nc1ccccc1 (stereo not given) | 2 | 0 | -8 | 3 | 12 | /
C/C=C/c1ccc(OC)c(OC(C)=O)c1 | 1 | 0 | -5 | -22 | 9 | /
Cc1ccc(CNC(=O)c2ccc(N3CCC4(CC3)CC(c3ccccc3)=NO4)c(NC(=O)c3cccc(C)c3)c2)cc1 | 0 | 0 | / | 947* | 17 | 0
CCOCCCNC(=O)C(c1ccc(OC)cc1)N(Cc1ccc2c(c1)OCO2)C(=O)CNC(C)=O (stereo not given) | 0 | 0 | / | 442* | 17 | 1
Cc1nc2ccc(C(=O)NCc3ccc4c(c3)OCO4)cc2s1 | 0 | 1 | -5 | 134 | -5 | /
CC(C)CCn1c(=O)c2ccccc2c2ccccc2c1=O | 0 | 0 | / | + | 12 | 0
CC1CC(N(C(=O)c2ccccc2Cl)c2ccccc2)c2ccccc2N1 (stereo not given) | -2 | 0 | -6 | 453* | 14 | 1
CCN(CCn1cccn1)C(=O)C1CCC(=O)N(CCc2cccc(F)c2)C1 (stereo not given) | -1 | 0 | -3 | 689* | 21 | 0
Cc1cccc(CSc2ccc(-c3ccco3)nn2)c1 | -2 | 0 | / | 668* | -70 | 0
CC(C)CC(=O)Nc1cccc(NC(=O)c2ccccc2Cl)c1 | 0 | 0 | -6 | -21 | 10 | /
CCN(CC)CCNc1ncnc2c1[nH]c1ccc(OC)cc12 | 0 | / | / | + | 15 | 1
CCCOc1ccccc1C1NC(=O)NC(C)=C1C(=O)OCCOCC (stereo not given) | 0 | 0 | -2 | 565* | 26 | 1
SMILES | Bfl-1 A1 inh | aDG glyco act | ARNT-TACC3 inh | SUMO Mot1 rescue | AI-2 QS modul | Yeast Mot1 SUMO
Cc1nc(-c2ccccc2O)n(S(=O)(=O)N(C)C)n1 | 0 | 0 | -34 | 2 | 11 | /
CC(C)c1ccc(C2C(C(=O)c3ccco3)=C(O)C(=O)N2CCN2CCOCC2)cc1 (stereo not given) | 0 | 0 | / | + | 29 | 0
CCCCc1ccc(S(=O)(=O)NNC(=S)NCc2ccco2)cc1 | 0 | 0 | -16 | 545* | 5 | 1
COc1cc(N)c2ncccc2c1SC | / | 0 | / | / | / | /
CC(=O)Nc1ccc(-c2csc(NC(=O)C3CC(=O)N(c4ccc5c(c4)OCCO5)C3)n2)cc1 (stereo not given) | 0 | 0 | -5 | 508* | 20 | -1
O=C(CCC1CCCN(C(=O)Cc2cccc(F)c2)C1)N1CCN(c2ccccn2)CC1 (stereo not given) | 0 | 0 | 15 | 426* | 12 | 0
CCOC(=O)N1CCN(Cc2nc(N)nc(Nc3ccc(OC)cc3)n2)CC1 | 0 | 0 | 15 | 18 | 7 | /
